Screening results (PubChem BioAssay)
Rows were chosen to be rich in hits. Some 3.9% of all compounds tested hit in one or more screens of this group.
Autofluor counter = compound fluorescence in toxin protease inhibitor counterscreen | fluorescence intensity (no concentration beside the values) | 360,000 compounds, 3.1% hits | compound autofluorescence counterscreen, microsphere flow cytometry; hits give high values | AID 624483; in the data active means fluorescence intensity above about 16000; inconclusive means no clear call, values can overlap the other calls
VHR inh abs = DUSP3 (human) phosphatase inhibition; AID 1654; recombinant VHR phosphatase, pNPP absorbance; P51452; 290,000 compounds, 0.52% hits; inhibition, % at 13.3 µM; in the data active means inhibition above about 50%
Target sequence (P51452 whole entry, looked up): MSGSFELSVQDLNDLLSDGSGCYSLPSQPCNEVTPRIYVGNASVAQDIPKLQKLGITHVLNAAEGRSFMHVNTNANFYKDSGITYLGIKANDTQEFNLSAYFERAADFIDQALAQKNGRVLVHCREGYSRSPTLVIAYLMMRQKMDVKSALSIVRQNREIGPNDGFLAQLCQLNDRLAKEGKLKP
BoNT F protease = blocks Botulinum neurotoxin F light chain protease; Multiplex microsphere protease cleavage assay, flow cytometry; inhibition, % at 10 µM; 360,000 compounds, 0.22% hits; in the data active means inhibition above about 35%, passing the limit was not always enough; inconclusive means no clear call, values can overlap the other calls; further: plate controls were buffer without enzyme for full effect and enzyme alone for no effect
Anthrax LF inh2 = inhibitors of Bacillus anthracis lethal factor protease; multiplex microsphere protease cleavage assay, LF; inhibition, % at 10 µM; 360,000 compounds, 0.12% hits; further: plate controls were buffer without enzyme for full effect and enzyme alone for no effect
SARS 3CLpro inh = SARS-CoV 3CLpro protease inhibition | P0C6X7 | AID 1706 | inhibition, % at 6 µM | 290,000 compounds, 0.14% hits | recombinant SARS-CoV 3CLpro, quenched FRET peptide cleavage; in the data active means inhibition above about 12%
BoNT A protease = blocks Botulinum neurotoxin A light chain protease | inhibition, % at 10 µM | 360,000 compounds, 0.17% hits | multiplex microsphere protease substrate cleavage, flow cytometry; further: plate controls were buffer without enzyme for full effect and enzyme alone for no effect
* hit, by the source's call; ? = inconclusive; / = no result shown. Unless noted, no stated cut-off is given here; in the data, active means inhibition above about 30%; inconclusive means no clear call, values can overlap the other calls; inactive means below that.

SMILES | Autofluor counter | VHR inh abs | BoNT F protease | Anthrax LF inh2 | SARS 3CLpro inh | BoNT A protease
COc1cc(C(=O)Nc2ccc(N(C)C)cc2)c([N+](=O)[O-])cc1OC | 2134 | 5 | -32 | -6 | -6 | 1
O=S(=O)(c1ccc(Cl)cc1)N1CCC(n2cnc3cc(C(F)(F)F)ccc32)CC1 | 16517* | / | -2 | 0 | -1 | -1
CCN(CC)c1nc2ccccc2n2cnnc12 | 23917* | -7 | -4 | -8 | 1 | -2
O=C(NCCc1nnc2ccc(NCCCN3CCOCC3)nn12)c1ccccc1 | 6103 | -9 | -4 | -1 | -6 | -2
CC(C)(C)c1ccc(-c2nc(C=O)c3ccccn23)cc1 | 18863* | 19 | 21 | 21 | -6 | ?
Cc1nn(Cc2ccc(C(=O)Nc3ccccc3C(F)(F)F)o2)c(C)c1Br | 23948* | 5 | -1 | -2 | 3 | 0
Cc1cc(C(=O)Nc2ccc(Br)cc2F)n(-c2ccccc2)n1 | 3574 | 58* | 0 | -4 | -4 | 2
CCN(C(=O)COC(=O)c1oc2ccccc2c1C)c1c(N)n(Cc2ccccc2)c(=O)[nH]c1=O | 2999 | / | 8 | 7 | / | 0
NC(=O)c1nnn(-c2nonc2N)c1-c1ccc([N+](=O)[O-])cc1 | 3205 | 11 | 0 | -4 | 2 | -1
COc1ccc(CCNC(=O)CSCc2n[nH]c(=O)[nH]2)cc1OC | 20702* | 18 | 1 | -2 | -3 | ?
CC(Oc1ccc2c(-c3ccccc3)cc(=O)oc2c1)C(=O)N1CCC[C@@H]1C(N)=O (some centres not stated) | 4469 | 13 | -5 | 1 | 0 | -1
O=C(O)CCc1nn2c3ccccc3n(CC(=O)c3ccccc3)c2nc1=O | 22951* | 26 | 0 | -1 | 0 | 1
Cc1ccc(NC(=O)c2cc(C)on2)cc1 | 20978* | 8 | 4 | 1 | -5 | 6
CCCCn1c(CN2CCN(c3cccc(Cl)c3)CC2)nc2c1c(=O)[nH]c(=O)n2C | 12895 | 14 | -10 | -5 | 4 | -1
COc1ccc2c(C)cc(SCC(=O)NC3CCCC3)nc2c1 | 4171 | / | 1 | -8 | / | 0
COc1ccc(C2C(=O)N(C3CCCCC3)CC(=O)N2CCc2ccccc2)cc1OC (configuration not stated) | 21105* | 26 | -5 | -1 | -7 | -3
Cc1cc(C(=O)NNS(=O)(=O)c2ccc(C(C)(C)C)cc2)nn1C(C)(C)C | 6908 | -3 | -13 | -7 | 2 | -1
O=C(c1cc(C2CC2)on1)N1CCN(c2ccccc2)CC1 | 5646 | 17 | 5 | -5 | -3 | 1
COC(=O)CN1C(=O)C2(OCCCO2)c2cc(Br)ccc21 | 23376* | 29 | 4 | 0 | -1 | 0
CC1(C)NC(=O)N(CC(=O)N2CCCC(C(F)(F)F)C2)C1=O (configuration not stated) | 4950 | / | 2 | 2 | / | 2
CC(C)CCNC(=O)C1CC(=O)N(CCc2ccccc2)C1 (configuration not stated) | 3663 | 18 | -14 | 12 | 2 | 0
S=C(NCc1ccco1)Nc1ccccc1Cl | 3205 | 14 | ? | -8 | -6 | 2
O=C(CSc1nnc2n(C3CCCCC3)c(=O)c3ccccc3n12)OC1CCCCC1 | 19972* | 15 | -4 | 0 | -1 | -2
CCOC(=O)c1nn(-c2cccc(Cl)c2)c2nc(CC(C)C)c(C#N)c(=O)n12 | 10003 | 14 | 5 | 4 | -5 | 0
O=C1CC(=O)N(CCc2ccccc2)C(=O)N1CCc1ccccc1 | 22637* | 14 | -3 | -2 | -1 | 2
SMILES | Autofluor counter | VHR inh abs | BoNT F protease | Anthrax LF inh2 | SARS 3CLpro inh | BoNT A protease
CC(=O)NC(c1ccccc1)c1cccnc1 (configuration not stated) | 16197* | 6 | -1 | -1 | -5 | 0
COc1cc(CC(=O)OCC(=O)NCc2ccco2)cc(OC)c1OC | 3427 | / | -5 | 1 | / | 0
Cc1ccc(-n2c3c(c(=O)[nH]c2=O)C(NS(=O)(=O)c2ccc(C)cc2)(C(F)(F)F)C(=O)N3)cc1 (configuration not stated) | 11450 | 22 | 3 | 0 | 0 | 0
NC(=O)c1nsc(C(=O)N(Cc2cccnc2)C(C(=O)NCc2ccc(F)cc2)c2ccc(O)cc2)c1N (configuration not stated) | 4110 | 13 | -2 | 5 | 5 | 0
COC(=O)Nc1sc2c(c1C(=O)NCc1ccco1)CCCC2 | 17349* | 12 | 4 | -15 | 5 | 5
Cc1ccc(NCC(O)C(O)C(O)CO)cc1C (configuration not stated) | 20300* | -2 | -2 | -2 | -1 | 1
COc1ccc(Cl)cc1NC(=O)Nc1ccc(C(=O)N2CCOCC2)cc1 | 4653 | 26 | -10 | 1 | -1 | -2
CCOC(=O)N(C)C[C@H]1OCc2cnnn2CCCC(=O)N([C@@H](C)CO)C[C@H]1C | 3752 | / | -5 | -2 | / | -1
O=C(CSc1ncnc2scc(-c3ccc(F)cc3)c12)c1ccc2c(c1)OCCO2 | 2391 | -5 | -4 | 2 | -5 | 0
COc1cc(/C=C2/SC(=S)N(CCC(=O)Nc3cccnc3)C2=O)cc(OC)c1OC | 3547 | / | 3 | 20 | / | 7
Cc1ccc(CCN2CC(C(=O)NCCCOC(C)C)CC2=O)cc1 (configuration not stated) | 21642* | 0 | 4 | -3 | -3 | 3
Cc1ccc(C2CC2C(=O)NNC(=S)Nc2cccc(Cl)c2)cc1 (configuration not stated) | 20873* | -5 | -4 | -2 | 7 | -1
COc1ccc(N(CC(=O)O)S(=O)(=O)c2ccc(C)cc2)cc1Cl | 3695 | 10 | 5 | 4 | 3 | 1
COc1ccc(-c2cc(O)cc(O)c2)cc1 | 16572* | -4 | -3 | -4 | 4 | -2
CCn1c(SCC(=O)Nc2nccs2)nnc1-c1ccc(S(=O)(=O)N2CCCCCC2)cc1 | 4140 | 27 | 3 | -6 | 5 | 0
CCc1ccc(NC(=O)N(Cc2ccco2)C(C)c2cccs2)cc1 (configuration not stated) | 8046 | 21 | -8 | -4 | 1 | -2
CCOc1ccc(N2CC(O)=C(c3nc4ccccc4c(=O)[nH]3)C2=N)cc1 | 3800 | 56* | 1 | -4 | -2 | 0
Cc1cc(N2CCC(C(=O)N3CCN(c4cccc(C)c4C)CC3)CC2)n2ncnc2n1 | 17532* | 10 | -6 | -6 | 2 | -5
COc1cc([C@H]2[C@@H]3CCCC[C@]3(O)CCN2CC(=O)Nc2ccc(C)cc2)ccc1O | 22835* | 28 | -4 | -5 | 4 | 1
CC1CN=C(NS(=O)(=O)c2ccccc2)N1 (configuration not stated) | 2935 | / | -8 | 11 | / | 0
CN1CCc2[nH]c3ccc(C(=O)NN)cc3c2C1 | 20838* | 30 | -2 | -2 | -7 | 4
CCC1CN(S(=O)(=O)c2cc(-c3cc(C)no3)ccc2OC)c2cc(C)ccc2O1 (configuration not stated) | 6548 | -8 | -3 | -3 | 3 | -2
